This is an account of results in paper PMC7862700, “An all-to-all approach to the identification of sequence-specific readers for epigenetic DNA modifications on cytosine”.

Holding throughout (test): DAPPL (digital affinity profiling via proximity ligation, sequencing); 10 mM Tris-HCl pH 7.5, 50 mM NaCl, 1 mM DTT, 4% glycerol, room temperature, 30 min; GST-TFs on glutathione beads, 16-mer random dsDNA library, 0.1% formaldehyde crosslink after washing; high values mean tight binding
Experiment [1] concerns the target T1, FEV (Homo sapiens, UniProt Q99581 1-238).
T1 sequence: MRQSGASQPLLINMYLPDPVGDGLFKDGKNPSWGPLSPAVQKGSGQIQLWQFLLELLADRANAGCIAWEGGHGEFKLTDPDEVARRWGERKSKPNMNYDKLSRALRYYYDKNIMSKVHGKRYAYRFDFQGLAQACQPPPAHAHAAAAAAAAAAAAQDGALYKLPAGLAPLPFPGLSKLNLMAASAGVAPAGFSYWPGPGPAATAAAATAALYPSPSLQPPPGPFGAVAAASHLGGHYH
The note with it: protein: recombinant; tags: N-terminal GST; dsDNA, one strand shown. A digest of the protocol:
(§1)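 Binding signal is each hexamer's read frequency for a factor divided by its frequency in the tag-only sample. The factors were GST-fused human transcription factors from yeast, captured on glutathione beads, DNA-barcoded and pooled with that sample. Pools were incubated with 200 nmole of a random double-stranded 16-mer DNA library in Tris/NaCl/DTT/glycerol buffer at room temperature for 30 min, then washed, crosslinked with 0.1% formaldehyde, proximity-ligated with BsaI/T4 ligase (1 h, 37 °C), PCR-amplified and sequenced on an Illumina NextSeq500.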

Experiment [2] deals with ETV5 (Homo sapiens, UniProt P41161 1-510). The settings on record: protein: recombinant; tags: N-terminal GST; dsDNA, one strand shown. The method in brief: as §1
Sequence of ETV5 (P41161 whole entry): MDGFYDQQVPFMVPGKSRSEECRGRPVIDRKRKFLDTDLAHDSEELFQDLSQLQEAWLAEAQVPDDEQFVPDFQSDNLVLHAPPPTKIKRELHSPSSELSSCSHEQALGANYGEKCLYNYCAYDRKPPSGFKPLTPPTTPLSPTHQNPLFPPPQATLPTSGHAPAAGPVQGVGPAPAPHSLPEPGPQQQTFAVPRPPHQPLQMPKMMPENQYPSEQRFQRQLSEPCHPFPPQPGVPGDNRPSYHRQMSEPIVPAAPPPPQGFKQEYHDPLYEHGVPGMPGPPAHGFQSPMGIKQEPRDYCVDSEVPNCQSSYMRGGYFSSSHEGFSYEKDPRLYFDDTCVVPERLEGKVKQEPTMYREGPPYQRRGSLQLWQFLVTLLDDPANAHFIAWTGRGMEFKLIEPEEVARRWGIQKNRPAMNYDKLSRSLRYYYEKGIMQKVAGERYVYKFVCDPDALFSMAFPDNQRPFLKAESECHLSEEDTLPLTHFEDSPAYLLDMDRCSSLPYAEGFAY
Experiment [3] addresses HSF1 (Homo sapiens, UniProt Q00613 1-529). The settings on record: protein: recombinant; tags: N-terminal GST; chain copies: 3; dsDNA, one strand shown. A digest of the protocol:
as §1

For experiment [4], the target named is T2, SPIC (Homo sapiens, UniProt Q8N5J4 1-248).
T2 sequence: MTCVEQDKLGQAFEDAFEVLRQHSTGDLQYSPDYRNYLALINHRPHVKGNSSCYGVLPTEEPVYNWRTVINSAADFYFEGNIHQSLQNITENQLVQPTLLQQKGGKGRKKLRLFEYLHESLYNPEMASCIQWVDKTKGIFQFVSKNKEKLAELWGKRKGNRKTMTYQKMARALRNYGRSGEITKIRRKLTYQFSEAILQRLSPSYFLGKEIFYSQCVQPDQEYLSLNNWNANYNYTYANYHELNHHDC
The note with it: protein: recombinant; tags: N-terminal GST; dsDNA, one strand shown. The method in brief: as §1

For experiment [5], the target named is ELF4 (Homo sapiens, UniProt Q99607 1-663). The note with it: protein: recombinant; tags: N-terminal GST; dsDNA, one strand shown. A digest of the protocol: as §1
Sequence of ELF4 (Q99607 whole entry): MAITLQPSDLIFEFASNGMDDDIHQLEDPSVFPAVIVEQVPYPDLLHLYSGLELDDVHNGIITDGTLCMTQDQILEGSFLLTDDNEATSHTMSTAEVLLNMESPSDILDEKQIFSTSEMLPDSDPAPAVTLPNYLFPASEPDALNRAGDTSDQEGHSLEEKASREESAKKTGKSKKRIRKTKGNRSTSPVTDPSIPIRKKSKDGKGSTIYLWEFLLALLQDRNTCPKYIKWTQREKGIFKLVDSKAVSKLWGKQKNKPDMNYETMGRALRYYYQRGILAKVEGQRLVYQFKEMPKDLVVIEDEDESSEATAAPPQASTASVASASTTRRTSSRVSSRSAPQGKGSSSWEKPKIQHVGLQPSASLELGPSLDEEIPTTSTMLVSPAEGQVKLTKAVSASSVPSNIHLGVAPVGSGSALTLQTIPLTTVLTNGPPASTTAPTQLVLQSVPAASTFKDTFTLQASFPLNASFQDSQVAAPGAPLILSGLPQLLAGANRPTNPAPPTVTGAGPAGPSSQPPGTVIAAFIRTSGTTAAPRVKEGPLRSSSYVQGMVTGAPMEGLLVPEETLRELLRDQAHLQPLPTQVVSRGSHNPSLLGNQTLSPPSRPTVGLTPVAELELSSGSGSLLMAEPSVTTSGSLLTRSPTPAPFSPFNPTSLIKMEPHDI
The target of experiment [6] is T3, ELK4 (Homo sapiens, UniProt P28324-2 1-405).
T3 sequence: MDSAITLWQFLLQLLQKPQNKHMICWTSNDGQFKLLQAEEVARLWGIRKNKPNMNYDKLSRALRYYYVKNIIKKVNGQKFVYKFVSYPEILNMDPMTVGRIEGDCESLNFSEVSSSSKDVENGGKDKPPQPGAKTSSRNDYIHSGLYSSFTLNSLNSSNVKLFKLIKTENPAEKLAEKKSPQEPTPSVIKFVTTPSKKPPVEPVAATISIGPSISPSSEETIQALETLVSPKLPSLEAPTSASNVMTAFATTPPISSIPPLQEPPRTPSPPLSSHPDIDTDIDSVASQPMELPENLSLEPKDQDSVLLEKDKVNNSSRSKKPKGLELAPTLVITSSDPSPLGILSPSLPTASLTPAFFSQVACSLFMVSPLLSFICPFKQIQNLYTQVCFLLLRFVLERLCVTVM
The settings on record: protein: recombinant; tags: N-terminal GST; dsDNA, one strand shown. A digest of the protocol: as §1

Experiment [7] deals with T4, ETV2 (Homo sapiens, UniProt O00321 1-342).
T4 sequence: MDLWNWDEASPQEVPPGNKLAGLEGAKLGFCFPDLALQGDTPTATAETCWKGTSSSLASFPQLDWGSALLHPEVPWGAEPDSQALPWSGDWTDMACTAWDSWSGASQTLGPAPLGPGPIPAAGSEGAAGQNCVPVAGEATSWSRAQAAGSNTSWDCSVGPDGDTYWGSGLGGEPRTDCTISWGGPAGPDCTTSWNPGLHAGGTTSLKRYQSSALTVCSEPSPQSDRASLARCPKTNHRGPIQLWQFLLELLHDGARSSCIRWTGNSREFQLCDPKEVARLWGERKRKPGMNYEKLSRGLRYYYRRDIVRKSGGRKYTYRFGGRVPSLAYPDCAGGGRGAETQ
The settings on record: protein: recombinant; tags: N-terminal GST; dsDNA, one strand shown. A digest of the protocol: as §1

For experiment [8], the target named is T5, ELF3 (Homo sapiens, UniProt P78545 1-371).
T5 sequence: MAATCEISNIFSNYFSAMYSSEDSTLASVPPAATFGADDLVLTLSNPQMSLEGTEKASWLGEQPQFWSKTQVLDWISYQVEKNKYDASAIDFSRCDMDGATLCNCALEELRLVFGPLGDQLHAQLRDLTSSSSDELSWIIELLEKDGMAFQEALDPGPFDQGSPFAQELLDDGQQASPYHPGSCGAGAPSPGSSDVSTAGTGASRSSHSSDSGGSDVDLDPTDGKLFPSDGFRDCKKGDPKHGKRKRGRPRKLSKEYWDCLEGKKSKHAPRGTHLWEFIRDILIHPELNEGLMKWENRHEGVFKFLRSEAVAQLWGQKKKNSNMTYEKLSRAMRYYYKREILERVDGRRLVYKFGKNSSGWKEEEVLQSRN
The note with it: protein: recombinant; tags: N-terminal GST; dsDNA, one strand shown. The method in brief:
as §1

Experiment [9] has as its target CRX (Homo sapiens, UniProt O43186 1-299). The settings on record: protein: recombinant; tags: N-terminal GST; dsDNA, one strand shown. The method in brief: as §1
Experiment [10] deals with ETV1 (Homo sapiens, UniProt P50549 1-477). The note with it: protein: recombinant; tags: N-terminal GST; dsDNA, one strand shown. A digest of the protocol:
as §1

For experiment [11], the target named is T6, ERF (Homo sapiens, UniProt P50548 1-548).
T6 sequence: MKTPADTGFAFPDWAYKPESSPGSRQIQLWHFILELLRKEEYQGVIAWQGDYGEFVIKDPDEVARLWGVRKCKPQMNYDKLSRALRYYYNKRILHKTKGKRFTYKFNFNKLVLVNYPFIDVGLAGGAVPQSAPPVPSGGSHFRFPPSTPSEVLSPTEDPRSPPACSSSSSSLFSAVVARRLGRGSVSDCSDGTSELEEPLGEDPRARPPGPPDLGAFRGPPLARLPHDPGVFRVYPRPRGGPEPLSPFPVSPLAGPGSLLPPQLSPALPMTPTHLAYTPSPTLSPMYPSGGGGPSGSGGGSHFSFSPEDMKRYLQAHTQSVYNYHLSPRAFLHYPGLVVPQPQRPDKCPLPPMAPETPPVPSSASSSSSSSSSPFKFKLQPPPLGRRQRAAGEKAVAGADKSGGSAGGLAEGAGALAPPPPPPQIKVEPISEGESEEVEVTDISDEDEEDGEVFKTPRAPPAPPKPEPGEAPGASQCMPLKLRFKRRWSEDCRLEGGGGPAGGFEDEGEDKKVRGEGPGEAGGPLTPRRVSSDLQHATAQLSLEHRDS
The settings on record: protein: recombinant; tags: N-terminal GST; dsDNA, one strand shown. A digest of the protocol: as §1

The target of experiment [12] is T7, ETV3L (Homo sapiens, UniProt Q6ZN32 1-361).
T7 sequence: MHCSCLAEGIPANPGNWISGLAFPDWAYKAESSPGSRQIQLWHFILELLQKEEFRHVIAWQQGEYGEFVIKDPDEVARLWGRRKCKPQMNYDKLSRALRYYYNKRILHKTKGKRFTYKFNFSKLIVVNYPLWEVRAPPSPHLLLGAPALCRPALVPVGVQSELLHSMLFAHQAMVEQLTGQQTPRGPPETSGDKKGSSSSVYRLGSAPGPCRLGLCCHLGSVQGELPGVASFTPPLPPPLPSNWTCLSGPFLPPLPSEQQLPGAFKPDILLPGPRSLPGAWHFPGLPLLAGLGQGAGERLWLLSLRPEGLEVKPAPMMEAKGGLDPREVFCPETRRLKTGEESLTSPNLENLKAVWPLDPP
The note with it: protein: recombinant; tags: N-terminal GST; dsDNA, one strand shown. The method in brief:
as §1

Experiment [13] has as its target T8, ETS2 (Homo sapiens, UniProt P15036 1-469).
T8 sequence: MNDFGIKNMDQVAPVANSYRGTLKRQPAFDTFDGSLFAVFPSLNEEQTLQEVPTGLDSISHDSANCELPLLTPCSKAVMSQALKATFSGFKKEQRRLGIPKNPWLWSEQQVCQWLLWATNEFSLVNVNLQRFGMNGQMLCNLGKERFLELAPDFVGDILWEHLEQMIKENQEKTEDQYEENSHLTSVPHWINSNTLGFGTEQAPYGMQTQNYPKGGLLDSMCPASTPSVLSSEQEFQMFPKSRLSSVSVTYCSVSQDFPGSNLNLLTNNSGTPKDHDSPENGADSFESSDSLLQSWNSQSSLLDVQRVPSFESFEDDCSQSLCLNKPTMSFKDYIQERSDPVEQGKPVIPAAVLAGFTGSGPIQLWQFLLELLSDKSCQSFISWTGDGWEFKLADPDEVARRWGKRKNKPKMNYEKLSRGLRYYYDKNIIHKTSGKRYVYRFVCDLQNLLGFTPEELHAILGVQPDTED
The note with it: protein: recombinant; tags: N-terminal GST; dsDNA, one strand shown. A digest of the protocol: as §1

For experiment [14], the target named is T9, SPDEF (Homo sapiens, UniProt O95238 1-335).
T9 sequence: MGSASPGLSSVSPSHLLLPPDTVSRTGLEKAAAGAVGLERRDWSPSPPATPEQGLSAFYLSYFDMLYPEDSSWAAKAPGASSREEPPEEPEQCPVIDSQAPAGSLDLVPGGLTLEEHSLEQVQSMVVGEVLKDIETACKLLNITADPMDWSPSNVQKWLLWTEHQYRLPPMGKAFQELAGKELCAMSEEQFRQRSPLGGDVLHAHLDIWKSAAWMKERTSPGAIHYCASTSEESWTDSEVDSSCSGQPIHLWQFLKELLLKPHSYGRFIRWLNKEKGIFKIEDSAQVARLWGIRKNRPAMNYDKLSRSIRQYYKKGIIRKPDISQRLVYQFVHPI
The settings on record: protein: recombinant; tags: N-terminal GST; dsDNA, one strand shown. The method in brief:
as §1

The target in experiment [15] is T10, ETV7 (Homo sapiens, UniProt Q9Y603 1-341).
T10 sequence: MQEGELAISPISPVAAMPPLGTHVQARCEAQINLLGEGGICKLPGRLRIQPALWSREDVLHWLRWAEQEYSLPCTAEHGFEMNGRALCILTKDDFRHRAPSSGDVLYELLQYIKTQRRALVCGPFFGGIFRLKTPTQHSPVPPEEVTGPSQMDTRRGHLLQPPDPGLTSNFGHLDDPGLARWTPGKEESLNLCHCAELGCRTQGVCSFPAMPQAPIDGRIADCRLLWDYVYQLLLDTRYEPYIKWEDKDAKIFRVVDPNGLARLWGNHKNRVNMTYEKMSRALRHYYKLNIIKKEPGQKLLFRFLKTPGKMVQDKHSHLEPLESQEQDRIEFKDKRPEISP
The note with it: protein: recombinant; tags: N-terminal GST; dsDNA, one strand shown. A digest of the protocol: as §1

For experiment [16], the target named is T11, ELF5 (Homo sapiens, UniProt Q9UKW6-2 1-255).
T11 sequence: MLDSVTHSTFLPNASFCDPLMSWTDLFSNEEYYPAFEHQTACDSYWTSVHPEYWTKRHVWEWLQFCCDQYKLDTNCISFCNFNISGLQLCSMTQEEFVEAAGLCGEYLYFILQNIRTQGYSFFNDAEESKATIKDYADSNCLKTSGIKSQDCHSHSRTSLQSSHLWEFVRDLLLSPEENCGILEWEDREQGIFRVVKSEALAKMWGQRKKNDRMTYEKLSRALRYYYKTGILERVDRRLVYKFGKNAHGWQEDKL
The settings on record: protein: recombinant; tags: N-terminal GST; dsDNA, one strand shown. The method in brief:
as §1

Experiment [17] concerns the target T12, ETV3 (Homo sapiens, UniProt P41162-2 1-143).
T12 sequence: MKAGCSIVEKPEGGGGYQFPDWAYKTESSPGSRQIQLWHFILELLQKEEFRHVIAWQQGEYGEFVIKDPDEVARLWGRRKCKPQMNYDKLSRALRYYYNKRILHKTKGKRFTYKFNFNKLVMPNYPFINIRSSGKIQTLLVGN
The note with it: protein: recombinant; tags: N-terminal GST; dsDNA, one strand shown. A digest of the protocol: as §1

The target of experiment [18] is ETV6 (Homo sapiens, UniProt P41212 1-452). The note with it: protein: recombinant; tags: N-terminal GST; dsDNA, one strand shown. A digest of the protocol:
as §1

Sequence of HSF1 (Q00613 whole entry): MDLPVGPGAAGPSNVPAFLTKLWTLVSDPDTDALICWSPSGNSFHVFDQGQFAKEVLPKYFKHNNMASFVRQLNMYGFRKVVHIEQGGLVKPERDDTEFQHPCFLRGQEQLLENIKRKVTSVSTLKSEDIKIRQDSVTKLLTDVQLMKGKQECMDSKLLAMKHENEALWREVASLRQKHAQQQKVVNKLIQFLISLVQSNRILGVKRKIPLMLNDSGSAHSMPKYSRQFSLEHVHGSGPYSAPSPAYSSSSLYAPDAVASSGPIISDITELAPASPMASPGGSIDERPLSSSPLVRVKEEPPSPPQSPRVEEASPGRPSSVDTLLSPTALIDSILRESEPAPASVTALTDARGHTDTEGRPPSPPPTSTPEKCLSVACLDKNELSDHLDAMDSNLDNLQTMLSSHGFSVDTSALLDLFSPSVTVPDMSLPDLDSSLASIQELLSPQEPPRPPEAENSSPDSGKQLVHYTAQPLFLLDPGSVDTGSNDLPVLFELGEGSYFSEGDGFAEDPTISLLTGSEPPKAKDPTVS
Sequence of ETV6 (P41212 whole entry): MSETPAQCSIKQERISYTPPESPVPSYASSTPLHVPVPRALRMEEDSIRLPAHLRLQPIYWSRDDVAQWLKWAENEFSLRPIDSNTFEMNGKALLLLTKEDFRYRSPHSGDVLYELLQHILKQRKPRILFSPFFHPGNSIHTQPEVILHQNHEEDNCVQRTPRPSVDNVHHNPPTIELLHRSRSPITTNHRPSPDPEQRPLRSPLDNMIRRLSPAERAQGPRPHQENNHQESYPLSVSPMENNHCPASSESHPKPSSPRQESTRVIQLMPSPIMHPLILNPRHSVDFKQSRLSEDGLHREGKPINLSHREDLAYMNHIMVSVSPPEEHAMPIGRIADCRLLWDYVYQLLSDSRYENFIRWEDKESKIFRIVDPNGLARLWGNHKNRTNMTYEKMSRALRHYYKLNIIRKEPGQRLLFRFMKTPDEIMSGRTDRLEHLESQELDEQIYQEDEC
Sequence of CRX (O43186 whole entry): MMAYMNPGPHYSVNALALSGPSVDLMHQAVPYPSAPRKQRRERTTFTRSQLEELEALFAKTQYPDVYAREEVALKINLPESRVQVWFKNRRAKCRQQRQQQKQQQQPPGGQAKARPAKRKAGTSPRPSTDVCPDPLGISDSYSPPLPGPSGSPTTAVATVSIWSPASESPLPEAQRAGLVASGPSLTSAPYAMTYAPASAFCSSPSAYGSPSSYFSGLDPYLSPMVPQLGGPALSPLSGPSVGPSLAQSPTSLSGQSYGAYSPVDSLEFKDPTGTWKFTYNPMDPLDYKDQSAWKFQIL
Sequence of ETV1 (P50549 whole entry): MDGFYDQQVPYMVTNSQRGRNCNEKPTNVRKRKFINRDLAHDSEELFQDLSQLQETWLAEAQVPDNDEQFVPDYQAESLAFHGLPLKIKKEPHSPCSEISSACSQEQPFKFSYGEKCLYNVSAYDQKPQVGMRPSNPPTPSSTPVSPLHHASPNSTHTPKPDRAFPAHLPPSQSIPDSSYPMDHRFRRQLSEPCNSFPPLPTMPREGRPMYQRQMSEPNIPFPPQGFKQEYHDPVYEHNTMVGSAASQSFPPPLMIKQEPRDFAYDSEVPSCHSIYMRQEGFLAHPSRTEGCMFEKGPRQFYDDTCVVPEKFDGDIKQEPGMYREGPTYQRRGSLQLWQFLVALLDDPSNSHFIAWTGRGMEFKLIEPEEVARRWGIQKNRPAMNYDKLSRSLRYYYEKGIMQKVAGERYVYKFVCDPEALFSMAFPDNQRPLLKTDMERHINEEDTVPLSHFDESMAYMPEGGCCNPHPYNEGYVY

As to TTCCAT, the binding signal in experiment [1] is 1.18 fold enrichment (6-mer frequency, TF over GST control); in experiment [2], 1.36 fold enrichment (6-mer frequency, TF over GST control); in [3], 1.74 fold enrichment (6-mer frequency, TF over GST control); in experiment [4], 1.19 fold enrichment (6-mer frequency, TF over GST control); in experiment [5], 1.27 fold enrichment (6-mer frequency, TF over GST control); in experiment [6], 1.42 fold enrichment (6-mer frequency, TF over GST control). For the same sequence, the binding signal is 1.23 fold enrichment (6-mer frequency, TF over GST control) in experiment [7]; 1.2 fold enrichment (6-mer frequency, TF over GST control) in experiment [8]; 1.43 fold enrichment (6-mer frequency, TF over GST control) in [9]; 1.25 fold enrichment (6-mer frequency, TF over GST control) in [10]; 1.24 fold enrichment (6-mer frequency, TF over GST control) in [11]; 1.29 fold enrichment (6-mer frequency, TF over GST control) in experiment [12]. Besides, the binding signal was 1.25 fold enrichment (6-mer frequency, TF over GST control) in [13]; 1.2 fold enrichment (6-mer frequency, TF over GST control) in experiment [14]; 1.27 fold enrichment (6-mer frequency, TF over GST control) in experiment [15]; 1.26 fold enrichment (6-mer frequency, TF over GST control) in experiment [16]; 1.32 fold enrichment (6-mer frequency, TF over GST control) in [17]; 1.4 fold enrichment (6-mer frequency, TF over GST control) in experiment [18].
